# In PubChem BioAssay (EPA / NIEHS):
# Activity calls are given as the source filed them. Rule for the calls: active = hit-call score of the fitted dose curve at least 0.9, where 1 is the maximum; inactive = score below 0.9.
# Read-out: Glutathione S-transferase M3 (GSTM3), GSTM3 (gene 2947)
# Test: LTEA_HepaRG_GSTM3: Life Technologies and Expression Analysis (LTEA) Assay for Glutathione S-transferase M3 (GSTM3) using HepaRG (AID 2283501)
# Settings: mRNA level, 48 h; actives raise or lower the signal
# Protocol: LTEA_HepaRG is a cell based, multiplexed-readout assay that uses HepaRG, a human liver cell line, with measurements taken at 48 hours after chemical dosing on a 96-well plate.LTEA_HepaRG_GSTM3 is one of 102 assay component(s) measured in the LTEA HepaRG cell culture assay. It is a marker of Oxidative Stress.Data from the assay component LTEA_HepaRG_GSTM3 was analyzed into 1 endpoint. This assay endpoint, LTEA_HepaRG_GSTM3, was analyzed with bidirectional fitting relative to DMSO as the negative control and baseline of activity. Using a type of inducible reporter, measures of mRNA induction for gain or loss-of-signal activity can be used to understand regulation of transcription factor activity. To generalize the intended target to other relatable targets, this assay endpoint is annotated to the transferase intended target family, where the subfamily is alkyl and aryl transferase.
# A total of 1060 chemcials from the ToxCast library were tested in eight-point concentration-response experiments. Cell culture and cytotoxicity assays were conducted at Thermo Fisher Scientific's Custom Services facility (Madison, WI). A single lot of human HepaRG cells (Thermo Fisher Scientific, Frederick, MD) was used for the cell culture experiments. 96-well format collagen type I coated plates of human HepaRG cells were prepared using established methods. Briefly, cryopreserved HepaRG cells were thawed, plated at a density of approximately 100,000 cells/well in HepaRG Thaw, Plate, and General Purpose media (HPRG770, Thermo Fisher Scientific), and incubated for 48 hours. 0.5% DMSO was selected as vehicle control to balance the requisite need of DMSO in HepaRG cultures to maintain differentiation (for example, baseline metabolism, proportions of hepatocytes vs. cholangiocytes), while enabling further hepatic receptor pathway activation (for example, PXR and CAR) in response to chemical exposure. 48 hours after plating, the culture medium was replaced with HepaRG Serum-Free Incudtion Media. Cells were exposed to each test chemical in duplicate and maintained in CO2 incubators for another 48 hours. Chemical plates were thawed to room temperature and 200x concentrations of treatment groups were prepared. 8-point conentration-reponse curves were made with the highest exposure at 100 uM, followed by half-log dilutions, all in 0.5% DMSO. Each test plate contained variouse controls, induction positive controls (1mM phenobarbital), cytotoxicity positive controls ([…] aflatoxin B1), vehicle controls (0.5% DMSO), and total lysis controls (0.5% DMSO). Cell morphology images were taken using an Essen IncuCyte FLR automated microscope, with six 96-well plates imaged in about 24 minutes. Images were captured and exported and JPEG files. Spent culture media was transfered to black-well plates for the LDH assay, and remaining media was sorted at -80 C for later use. Cells were treated with RLT buffer and frozen until shipped for gene expression analysis. Total RNA was isolated from the cell suspension in 75 uL of Buffer RLT (Qiagen, Germantown, MD 20874) by Quintiles/Expression Analysis (Durham, NC) using a custom isolation procedure. Total RNA from each plate well was transferred to a preamplification plate. Fluidigm's 96.96 Dynamic ArrayTM (Fluidigm, Amsterdam, the Netherlands) technology was used for gene expression analyses by quantitative reverse transcription polymerase chain reaction (qRT-PCR, performed by Quintiles/Expression Analysis, Durham, NC)89. Standard TaqManTM Assays (Applied Biosystems/ThermoFisher Scientific, Foster City, CA) were used to assess the expression of 93 genes selected based on their selectivity and sensitivity to important hepatic receptors known to be modulated by environmental chemicals; importance in human hepatocyte functionality; and hepatotoxicity. […]
SMILES,AC50,outcome
CCOC(=O)CCC(=O)OCC,83.4 µM (active),–
CCCCCCCCCCO,–,inactive
NCCO,–,inactive
CCCCCCCCCCC,–,inactive
COCCOCCOC,2.14 µM (active),–
O=C(N[C@@H](Cc1ccccc1)[C@@H](O)C(=O)N1C[C@@H](O)[C@@H](O)C1)c1cc2cc(Cl)ccc2[nH]1,–,inactive
COc1cc(S(=O)(=O)O)c(C)cc1N=Nc1c(O)ccc2cc(S(=O)(=O)O)ccc12,–,inactive
NC(=O)Cn1c(=O)cc(CCN2CCN(c3nccc4sccc34)CC2)c2ccc(F)cc21,–,inactive
CC1(C)NC(=O)NC1=O,–,inactive
CCOC(=O)C(C)(C)Oc1ccc(Cl)cc1,–,inactive
COc1ccc2c(c1)c(CC(=O)O)c(C)n2C(=O)c1ccc(Cl)cc1,–,inactive
CNC(=O)[C@H]1O[C@@H](n2cnc3c(NCc4cc(Cl)ccc4OCc4cc(C)no4)ncnc32)[C@H](O)[C@@H]1N,–,inactive
CC=Cc1ccc(O)c(OC)c1,–,inactive
Clc1cc(Cl)c(Cl)cc1Cl,–,inactive
C=CCOC(=O)c1ccccc1C(=O)OCC=C,–,inactive
Nc1ccccc1N,–,inactive
Cc1ccc(N(C)C)cc1,–,inactive
Cc1ccc2ncccc2c1,–,inactive
CNCc1cc(F)ccc1Oc1ccc(Cl)c(Cl)c1,–,inactive
CCCCCCCCCCCCCCCCCC(=O)O,–,inactive

SMILES,AC50,outcome
COCCOC[C@H](CC1(C(=O)NC2CCC(C(=O)O)CC2)CCCC1)C(=O)Oc1ccc2c(c1)CCC2 (stereo not given in full),–,inactive
Cc1nc(C)nc(N2C[C@@H](C)N(c3ccnc([C@@H](C)O)n3)[C@@H](C)C2)n1,–,inactive
Cc1nc(-c2ccc3c(c2)CCN(CCC2CCC(NC(=O)/C=C/c4ccc(F)cc4)CC2)CC3)no1 (stereo not given),–,inactive
CCCCc1ccc2c(n1)[C@@H](c1ccc(OC)cc1C[C@H](C)C(=O)O)[C@H](C(=O)O)[C@H]2c1ccc2c(c1)OCO2,–,inactive
CCCCCCCCCCCCCCCC,–,inactive
Cc1cc(NC(=O)C(=O)O)cc(C)c1Oc1ccc(O)c2c1CCC2,–,inactive
CCNc1cccc(C)c1,–,inactive
C[Si]1(C)O[Si](C)(C)O[Si](C)(C)O[Si](C)(C)O1,–,inactive
CCCc1cc(=O)[nH]c(=S)[nH]1,–,inactive
CCCCCCCC=O,–,inactive
CC1(C)CC(N=C=O)CC(C)(CN=C=O)C1 (stereo not given),–,inactive
FC(F)(F)C(F)(F)C(F)(F)C(F)(F)C(F)(F)C(F)(F)CCI,–,inactive
Cc1ccc(Cl)cc1,–,inactive
COc1ccc(C)cc1N,–,inactive
CC(=O)OCCOCCOCCOC(C)=O,–,inactive
Cc1ccc(C)c(C)c1,–,inactive
C[C@]12C=CC(=O)C=C1CC[C@@H]1[C@@H]2C(=O)C[C@@]2(C)[C@H]1CC[C@]2(O)C(=O)CO,–,inactive
CCCCC(CC)COC(=O)CC(C(=O)OCC(CC)CCCC)S(=O)(=O)O (stereo not given),–,inactive
CCCCCCC(=O)OCC,–,inactive
O=c1[nH]cc(F)c(=O)[nH]1,–,inactive
